High-throughput results as filed in PubChem.
pPAFAH inh – pPAFAH enzyme inhibitors, primary screen, biochemical, fluorescence polarization, human | Platelet-activating factor acetylhydrolase (Homo sapiens), Q13093 | recombinant pPAFAH, FP-rhodamine probe fluorescence polarization | inhibition, % at 3.39 µM | 330,000 compounds, 1.5% hits | AID 463082, 2010;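 active means inhibition above the mean inhibition across the screen plus 3 SD, cut at about 25% in these data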;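 further: inhibitors block binding of the rhodamine activity-based probe so polarization drops; 0% = enzyme with DMSO and 100% = wells lacking pPAFAH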
Target sequence (Q13093 whole entry, looked up): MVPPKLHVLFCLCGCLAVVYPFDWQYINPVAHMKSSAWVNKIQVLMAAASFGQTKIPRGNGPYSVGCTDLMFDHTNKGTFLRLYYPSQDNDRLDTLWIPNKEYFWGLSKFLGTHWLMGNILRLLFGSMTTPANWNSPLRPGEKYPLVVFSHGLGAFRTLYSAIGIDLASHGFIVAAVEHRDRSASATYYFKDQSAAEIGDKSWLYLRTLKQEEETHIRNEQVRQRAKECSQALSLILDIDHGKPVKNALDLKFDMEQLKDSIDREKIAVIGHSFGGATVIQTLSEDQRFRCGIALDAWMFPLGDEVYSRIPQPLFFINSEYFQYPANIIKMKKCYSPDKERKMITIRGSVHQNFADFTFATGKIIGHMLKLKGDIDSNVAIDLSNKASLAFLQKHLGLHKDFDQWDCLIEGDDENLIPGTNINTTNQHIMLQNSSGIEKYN
Fam108B counter – mouse Fam108B serine hydrolase inhibitors, primary screen, counter-screen for RBBP9 inhibitor project, biochemical, fluorescence polarization; recombinant Fam108B, FP-Rh probe fluorescence polarization; 300,000 compounds, 0.33% hits; inhibition, % at 9.51 µM;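 active means inhibition above the screen mean inhibition plus 3 SD, computed separately per campaign, cut at about 18% in these data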;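 further: inhibitors lower polarization as less probe binds the enzyme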
PAFAH2 inh – PAFAH2 enzyme inhibitors, primary screen, biochemical, fluorescence polarization, human. recombinant PAFAH2, FP-rhodamine activity probe. inhibition, % at 3.39 µM. 340,000 compounds, 0.99% hits;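 active means inhibition above the mean over all tested compounds plus 3 SD, cut at about 30% in these data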;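 further: inhibitors block probe labeling of enzyme so polarization drops; 0% = enzyme with DMSO and 100% = wells lacking PAFAH2 protein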
PME-1 primary – PME-1 inhibitors via competitive probe labeling, primary screen, biochemical, fluorescence polarization, FP-Rh probe, HTS; Protein phosphatase methylesterase 1 (Homo sapiens), Q9Y570; recombinant PME-1; inhibition, % at 5.9 µM; 320,000 compounds, 0.53% hits;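 active means inhibition above the campaign mean of all compounds plus 3 SD, cut at about 26% in these data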;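 further: competitive labeling of PME-1 active site by serine hydrolase directed probe; 0% = PME-1 with DMSO and 100% = wells lacking PME-1 enzyme; inhibitors block probe labeling so polarization falls and inhibition rises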
PAFAH1B2 inh – PAFAH1B2 enzyme inhibitors, primary screen, biochemical, fluorescence polarization, human. Platelet-activating factor acetylhydrolase IB subunit alpha2 (Homo sapiens), P68402. recombinant PAFAH1B2, FP-rhodamine activity probe. inhibition, % at 3.39 µM. 340,000 compounds, 1.2% hits. AID 492953, 2010;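 active means inhibition above the mean of all tested compounds plus 3 SD, cut at about 24% in these data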;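 further: 0% = enzyme with DMSO and 100% = wells lacking PAFAH1B2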
PAFAH1B3 inh – PAFAH1B3 enzyme inhibitors, primary screen, biochemical, fluorescence polarization, human. 340,000 compounds, 0.28% hits. inhibition, % at 3.39 µM. recombinant PAFAH1B3, FP-rhodamine probe. AID 492972, 2010. Platelet-activating factor acetylhydrolase IB subunit alpha1 (Homo sapiens), Q15102;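 active means inhibition above the screen-wide average of all tested compounds plus 3 SD, cut at about 25% in these data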;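 further: 0% = enzyme with DMSO only and 100% = wells lacking PAFAH1B3 protein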
pPAFAH FP conf – pPAFAH (PLA2G7) enzyme inhibitors, confirmation, biochemical, fluorescence polarization, human; shares compounds with pPAFAH inh; recombinant pPAFAH, FP-Rh probe fluorescence polarization; inhibition, % at 3.39 µM; 2,300 compounds, 72% hits; AID 463230, 2010;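 active means mean inhibition of the triplicate above the hit cutoff set for the earlier primary screen, cut at about 25% in these data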;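 further: 0% = enzyme with DMSO and 100% = wells lacking pPAFAH enzyme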
* = called active by the depositor; . = not tested or not shown. Shown are actives, neighbours in structure and some others; about 2.8% of the full set was active somewhere.

SMILES	pPAFAH inh	Fam108B counter	PAFAH2 inh	PME-1 primary	PAFAH1B2 inh	PAFAH1B3 inh	pPAFAH FP conf
O=C1c2ccc(-c3ccc(F)cc3OCc3ccccc3)cc2S(=O)(=O)c2cccc(C(=O)N3CCN(c4ncc(Cl)cc4Cl)CC3)c21	37.4*	.	1.6	.	-6.0	4.4	25.4*
CC1=C(C(=O)Nc2ccc(C(=O)N3CCN(c4cccc(Cl)c4)CC3)cc2)SCCO1	42.0*	-2.2	3.8	5.8	0.4	0.1	23.8
O=C(NCCO)c1ccc2nc(-c3ccco3)c(-c3ccco3)nc2c1	39.3*	13.9	31.1*	0.5	18.9	40.5*	10.7
Cn1nc(C(F)(F)F)c(-c2cccc(C(F)(F)F)c2)c1NC(=O)CSCC(=O)O	0.9	-0.1	4.8	0.8	6.4	2.2	.
COc1ccc2[nH]c(C(=O)O)c(NS(=O)(=O)c3ccc(OC)c(OC)c3)c2c1	2.2	0.1	7.2	2.2	10.3	6.5	.
Cc1c(CC(=O)N2CCC(C(N)=O)CC2)c(=O)oc2cc3c(cc12)CCC1(CCCCC1)O3	14.6	5.0	-0.3	-1.0	6.7	5.6	.
O=C(COc1ccc(S(=O)(=O)NC2CCCC2)cc1)N1CCCCC1	6.8	1.7	2.3	3.2	2.0	-7.2	.
O=C1CC(=C2c3ccccc3-c3ccccc32)C(=O)N1CCCCN1CCN(c2ccccc2)CC1	41.1*	-1.4	4.1	2.3	-1.1	-4.2	19.3
COc1cnc(-c2ccccn2)nc1Oc1ccc(Cl)c2ccccc12	59.9*	-2.2	2.8	-6.1	-0.8	6.9	64.2*
Cc1cccc(Nc2nc(-c3ccc(O)c(O)c3)cs2)n1	50.8*	10.7	7.4	13.5	2.3	21.3	28.2*
O=C(NCCO)c1ccc(Cl)c(Cl)c1	0.0	5.4	-3.9	2.6	-5.9	2.8	.
CC(=O)N1CCN(Cc2nc3cc(NC(=O)c4ccc(F)cc4)ccc3n2C)CC1	0.8	-3.6	2.2	-5.0	2.0	7.7	.
CCOC(=O)c1c(NC(=O)/C=C/C(=O)O)sc(C)c1-c1ccc(C)c(C)c1	54.0*	-1.3	-1.0	-3.5	-5.2	10.4	63.4*
COc1cccc(-c2nc(SCC(=O)Nc3nc(-c4ccccc4)c(C)s3)[nH]c(=O)c2C#N)c1	-3.2	-16.5	-10.9	-21.6	16.4	-6.7	.
C=CCN1C(=O)c2ccc(C(=O)NCC(=O)Nc3c(C)cc(C)cc3C)cc2C1=O	-6.1	.	3.6	-3.8	9.8	2.5	.
O=C(Oc1nsnc1N1CCCCC1)N1CCOCC1	79.3*	0.4	27.6	-2.2	5.2	6.6	73.5*
CCN(CC)C(=O)[C@H]1C[C@H](CC(=O)NC/C=C(\C)CCC=C(C)C)C(=O)N2CCc3c([nH]c4cc(CCC(=O)N(C)C)ccc34)[C@]12C	63.1*	.	-3.5	.	2.0	6.0	49.6*
O=[N+]([O-])c1cccc(CSC2=NCCN2S(=O)(=O)c2ccccc2)c1	0.6	1.0	7.9	14.8	7.2	-2.6	.
Cc1cc(NC(=O)C(C)SCC(=O)Nc2nc3c(F)cc(F)cc3s2)no1 (centres undefined)	-3.6	.	10.2	-2.9	6.7	13.0	.
O=C(COC(=O)/C=C/c1ccccc1)NC1CCS(=O)(=O)C1 (centres undefined)	2.1	.	6.2	-0.7	-3.6	11.1	.
O=S(=O)(Nc1nc2ccccc2nc1Nc1ccc2c(c1)OCCO2)c1cccs1	48.9*	7.8	13.7	12.2	11.3	2.4	48.7*
O=C1CSC(c2ccccc2)N1c1cccnc1 (centres undefined)	-5.8	-0.2	0.9	3.3	5.8	7.4	.
O=C(CCCSc1ccc(Cl)cc1)Nc1cc(S(=O)(=O)N2CCOCC2)ccc1O	90.9*	.	78.7*	1.2	62.9*	1.7	88.5*
O=C(O)c1cccc2c1-c1ccccc1/C2=N\Nc1ccccc1	18.9	0.7	21.9	4.2	9.2	-0.4	.
